Compound activity as filed in PubChem.
SRC3 inh = SRC3 coactivator transcriptional activity inhibitors, primary screen, cell-based, luminescence; inhibition, % at 3.6 µM; actives 0.17% (n = 360,000); AID 588352, 2011; HEK293 GAL4-SRC3 luciferase reporter;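 active = inhibition above a per-campaign cutoff, the mean of all compounds plus 3 SD, cut at about 60% in these data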;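 also: 0% = DMSO-treated cells and 100% = gossypol-treated cells at 36 µM; higher means less SRC3-driven luciferase light from the GAL4 reporter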
SRC1 inh = SRC1 coactivator transcriptional activity inhibitors, primary screen, cell-based, luminescence | Nuclear receptor coactivator 1 (Homo sapiens), Q15788 | AID 588354, 2011 | inhibition, % at 3.6 µM | actives 0.12% (n = 360,000) | HEK293 GAL4-SRC1 luciferase reporter;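 active = inhibition above the campaign mean plus 3 SD, with each screening campaign given its own cutoff, cut at about 60% in these data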;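 also: 0% = DMSO treated cells and 100% = gossypol at 36 µM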
NR5A2 inv ag = LRH-1 (NR5A2) inverse agonists, primary screen, cell-based, luminescence, HEK293T, StAR-luciferase reporter | LRH-1 transfected, 24 h | inhibition, % at 3.6 µM | actives 0.13% (n = 360,000);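 active = inhibition above the mean inhibition of all tested compounds plus 3 SD, cut at about 73% in these data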;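 also: 0% = DMSO wells and 100% = reporter-only cells lacking LRH-1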
GalR3 antag = GalR3 antagonists in HEK293 cells, primary screen, cell-based, fluorescence readout | Galanin receptor type 3 (Homo sapiens), O60755 | HEK293 GalR3-CNG cAMP membrane potential fluorescence; galR3 body fused to GalR1 C-terminus | inhibition, % at 3 µM | actives 0.44% (n = 360,000) | AID 651719, 2012;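 active = inhibition above the screen-wide average plus 3 SD, cut at about 13% in these data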;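 also: forskolin and galanin both at EC90 stimulate the cells; cAMP rise reported by CNG channel membrane potential dye signal; 0% = forskolin plus galanin with DMSO and 100% = forskolin alone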
SRC2 inh = inhibition of GAL4-SRC2 driven luciferase reporter, primary screen, SRC2 inhibitor project, cell-based, luminescence | inhibition, % at 9 µM | AID 651957, 2012 | HEK293 GAL4-SRC2 luciferase reporter | actives 0.17% (n = 370,000);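 active = inhibition above the mean inhibition of all tested compounds plus 3 SD, set per campaign, cut at about 52% in these data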;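 also: 0% = DMSO treated cells and 100% = cells given Gossypol at 36 µM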
NR2F2 inh = NR2F2 transcriptional activity inhibitors, primary screen, cell-based, luciferase reporter, HEK293T, luminescence. COUP transcription factor 2 (Homo sapiens), P24468. HEK293T NGFI-A luciferase reporter. inhibition, % at 8.6 µM. actives 0.7% (n = 370,000);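 active = inhibition above a per-plate cutoff, mean inhibition of test wells between control levels plus 3 SD, cut at about 38% in these data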;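 also: cells cotransfected with COUP-TFII expression vector driving the NGFI-A reporter; 0% = median of COUP-TF2 test wells and 100% = reporter-only cells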
The depositor's hits bear a star. Rows were chosen to be rich in hits. Some 1.1% of all compounds tested hit in one or more screens of this group.

For CCCCN(CC)Cc1ccc(CNC(=S)Nc2ccc(C)cc2Cl)o1 the results were SRC3 inh 35.6, SRC1 inh 15.2, NR5A2 inv ag 9.4, GalR3 antag -5.8, SRC2 inh 52.5* and NR2F2 inh 9.1.
COC(=O)CSc1nnc(-c2ccc(NS(=O)(=O)c3c(C(C)C)cc(C(C)C)cc3C(C)C)cc2)o1 was read as SRC2 inh -47.9 and NR2F2 inh 3.9.
CS(=O)(=O)c1ccc(Sc2nc3ccccc3s2)c([N+](=O)[O-])c1 was read as SRC3 inh 73.0*, SRC1 inh 11.1 and NR5A2 inv ag 20.2.
For Cc1ccc(S(=O)(=O)NC(CC(C)C)C(=O)NCC(c2ccco2)N2CCCCC2)cc1 (stereo unspecified) the results were SRC3 inh 72.2*, SRC1 inh 64.6* and NR5A2 inv ag 38.2.
For CCCC(=O)NC(c1ccc(Cl)cc1)c1ccc2cccnc2c1O (stereo unspecified) the results were SRC3 inh 47.6, SRC1 inh 47.8, NR5A2 inv ag 77.1*, GalR3 antag -12.3, SRC2 inh 18.7 and NR2F2 inh 13.7.
For CC(=O)CSc1nnc(-c2ccc3c(c2)OCO3)o1 the results were SRC3 inh -109.7, SRC1 inh -102.2, NR5A2 inv ag -129.2, GalR3 antag -5.0, SRC2 inh -0.3 and NR2F2 inh -12.5.
For O=C1C=CC(=O)N1Cc1ccccc1 the results were SRC3 inh -23.2, SRC1 inh -0.3, NR5A2 inv ag -11.3, SRC2 inh -8.8 and NR2F2 inh 60.9*.
`COc1ccccc1NC(=S)NN=C(C)c1ccccn1` gave SRC3 inh 45.0, SRC1 inh 65.1*, NR5A2 inv ag 82.3*, GalR3 antag -8.0, SRC2 inh 5.5 and NR2F2 inh 28.2.
Screening CN1C(=O)N(C)N(Cc2ccccc2)C(=O)N1Cc1ccccc1 returned GalR3 antag -6.7, SRC2 inh -15.3 and NR2F2 inh 15.0.
`N#Cc1sc2nccc(Nc3ccccc3)c2c1N` gave SRC3 inh 64.1*, SRC1 inh 72.5*, NR5A2 inv ag 42.1, GalR3 antag -1.4, SRC2 inh 42.3 and NR2F2 inh 36.2.
COC(=O)[C@]12C[C@H](CC(=O)N3CCN(C(=O)c4ccco4)CC3)C(=O)N(Cc3ccco3)C1=C[C@H](C(C)(C)C)O[C@@H]2C was read as SRC2 inh -6.8 and NR2F2 inh -0.8.
CC(=NNC(=S)Nc1ccc(C)cc1)c1ccccn1 was read as SRC3 inh 67.7*, SRC1 inh 70.4*, NR5A2 inv ag 71.8, GalR3 antag -2.9, SRC2 inh 20.8 and NR2F2 inh 22.9.
Screening Cc1cc(C)c(C(=O)/C=C/c2cccc3ccccc23)c(=O)[nH]1 returned SRC3 inh 78.0*, SRC1 inh 55.6, NR5A2 inv ag 55.1, GalR3 antag 1.0, SRC2 inh 66.3* and NR2F2 inh 20.5.
`COc1ccc(-c2cc(-c3nc4ccccn4c3NCc3ccccc3)ccc2OC)cc1` gave SRC3 inh 63.7*, SRC1 inh 15.2, NR5A2 inv ag 91.2*, GalR3 antag -5.0, SRC2 inh 90.7* and NR2F2 inh 101.0*.
For CC(C)(C)c1ccc(-c2cc(N)n[nH]2)cc1 the results were SRC3 inh 13.5, SRC1 inh 13.6, NR5A2 inv ag -29.4, SRC2 inh 55.0* and NR2F2 inh 2.2.
For CCCC(=O)Nc1nc(-c2ccc3c(c2)OCCO3)cs1 the results were SRC3 inh -96.4, SRC1 inh -92.4, NR5A2 inv ag -152.7, GalR3 antag -2.3, SRC2 inh -105.8 and NR2F2 inh -18.7.
